Test results reported in article PMC10726135, “HNF4α isoforms regulate the circadian balance between carbohydrate and lipid metabolism in the liver”.
The full ranking holds about 18,000 sequences; the median of “log2 normalized intensity” is about 0.39, and the highest 2% start at about 6.6. What follows is part of a selection rich in the highest values, with near analogues and random picks from the rest.

What follows are sequences tested against T1, HNF4alpha2 (COS-7 nuclear extract) (Homo sapiens, UniProt P41235 1-474) (assay: protein-binding microarray; COS-7 nuclear extract on double-stranded Agilent 4x180k PBM; binding buffer, salt, pH and temperature not given in the material; high values mean tight binding). Conditions: chain copies: 2; label: 3' end of strand 1 on the slide; dsDNA, one strand shown.
T1 sequence: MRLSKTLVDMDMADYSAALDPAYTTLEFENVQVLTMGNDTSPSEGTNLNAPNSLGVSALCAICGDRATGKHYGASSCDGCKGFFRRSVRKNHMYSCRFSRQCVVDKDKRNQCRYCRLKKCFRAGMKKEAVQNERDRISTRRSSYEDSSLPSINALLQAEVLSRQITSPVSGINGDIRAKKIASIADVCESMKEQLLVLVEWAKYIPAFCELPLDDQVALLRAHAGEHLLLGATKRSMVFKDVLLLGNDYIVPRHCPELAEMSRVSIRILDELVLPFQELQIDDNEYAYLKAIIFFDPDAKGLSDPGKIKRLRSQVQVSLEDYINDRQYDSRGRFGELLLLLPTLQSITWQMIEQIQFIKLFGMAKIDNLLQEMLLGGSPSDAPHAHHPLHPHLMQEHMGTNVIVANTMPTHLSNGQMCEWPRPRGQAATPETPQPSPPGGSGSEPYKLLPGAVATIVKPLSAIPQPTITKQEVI
In short: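 Nuclear extracts of COS-7 cells transiently transfected with a human HNF4α isoform were applied to a custom Agilent SurePrint G3 4x180k array bearing ~44,000 double-stranded ~60-nt test sequences, each in quadruplicate. The bound protein was imaged on an Agilent G2565CA scanner at 2-µm resolution. Binding signal is the normalized, background-corrected gProcessedSignal from Agilent software.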
For “ATGACCCAAACTTCACAAAAATGAGTGCAAGCCTAGGGAGATTAGAGTATCGGTCGA”, the binding signal was -0.838 log2 normalized intensity. “GACCTTTGAACACCACAAGTTTGAACTGCAGCCTAGGGAGATTAGAGTATCGGTCGA” was tested, and the binding signal was 5.05 log2 normalized intensity. In the case of “GGATCGGAACCCCACCCCCACGCCCCCCAGGCCTAGGGAGATTAGAGTATCGGTCGA”, the binding signal is reported as 7 log2 normalized intensity. “CTTCGTCCTGAGCAGTCCCTTCCCCCCTCCGCCTAGGGAGATTAGAGTATCGGTCGA” showed a binding signal of 5.36 log2 normalized intensity. “GGGTCCTGGCAGCACCTGAAGAATTTGGACGCCTAGGGAGATTAGAGTATCGGTCGA” showed a binding signal of 1.23 log2 normalized intensity. In the case of “AGAATATTAGATGATAAGGGTGAAAAGATAGCCTAGGGAGATTAGAGTATCGGTCGA”, the binding signal is reported as -0.989 log2 normalized intensity. For “CCCCTCCCTCCGCAACCTTTACTCCTTGTGGCCTAGGGAGATTAGAGTATCGGTCGA”, the binding signal was 3.68 log2 normalized intensity. In the case of “ACGTGGCAATCATTCTGTCTGCCTTCAGGCGCCTAGGGAGATTAGAGTATCGGTCGA”, the binding signal is reported as -0.947 log2 normalized intensity. “ATTTCTGTTGTTGATTTAACATTTGTGATCGCCTAGGGAGATTAGAGTATCGGTCGA” gave a binding signal of 1.92 log2 normalized intensity. For “AGAATGAGACCTGCTAGGCTGCATTCTCTGGCCTAGGGAGATTAGAGTATCGGTCGA”, the binding signal was -0.977 log2 normalized intensity. For “CTAAGCAGGCACATTCCAGGACCTTTGCTCGCCTAGGGAGATTAGAGTATCGGTCGA”, the binding signal was 4.08 log2 normalized intensity. “TAATCCCTGAGCCTGGACCTTGGAATGTCAGCCTAGGGAGATTAGAGTATCGGTCGA” was tested, and the binding signal was 3.33 log2 normalized intensity. “AATACGACCTTTGGACAGGGTGACGTCATTGCCTAGGGAGATTAGAGTATCGGTCGA” showed a binding signal of 6.27 log2 normalized intensity. Work on “AGGGGTTACTAGTGAGTTGGACTTTGGACCGCCTAGGGAGATTAGAGTATCGGTCGA” yielded a binding signal of 11.6 log2 normalized intensity. “AGCAAACACAAACTATGACCTTTGAAACTTGCCTAGGGAGATTAGAGTATCGGTCGA” gave a binding signal of 7.13 log2 normalized intensity. With “ACACACAATAAGGACTTTGGACCGTCTTGTGCCTAGGGAGATTAGAGTATCGGTCGA” the binding signal was 7.27 log2 normalized intensity. Work on “CTGCCCTTCTGACCTCCCAGGGATACTGTGGCCTAGGGAGATTAGAGTATCGGTCGA” yielded a binding signal of 2.47 log2 normalized intensity. “GTGCTATCTCAGCTCACTGTAACCTTTGCCGCCTAGGGAGATTAGAGTATCGGTCGA” gave a binding signal of 3.93 log2 normalized intensity. Sequence “TCTTTAGGCCAAACAAAAATATGGACTTTGGCCTAGGGAGATTAGAGTATCGGTCGA” has a binding signal of 5.84 log2 normalized intensity. “GGTGAGTCTTTGCCCCTGGACTTTGAATTTGCCTAGGGAGATTAGAGTATCGGTCGA” showed a binding signal of 4.94 log2 normalized intensity. Sequence “TTCCATTGAAGCAGAGTGTCCCATATCACAGCCTAGGGAGATTAGAGTATCGGTCGA” has a binding signal of 0.724 log2 normalized intensity. Sequence “GCATGGAATGACTTTGGGGAAATGACCTTTGCCTAGGGAGATTAGAGTATCGGTCGA” has a binding signal of 7.23 log2 normalized intensity. “ATGCTATCTCCCAGTTCTTTTGACCTTTGCGCCTAGGGAGATTAGAGTATCGGTCGA” showed a binding signal of 7.68 log2 normalized intensity. For “GCAGAGCAGTTTAGAGAAAGGGTCAAAGGTGCCTAGGGAGATTAGAGTATCGGTCGA”, the binding signal was 5.29 log2 normalized intensity. Work on “GAATGCAACCACACCAACATGGACTTTGTCGCCTAGGGAGATTAGAGTATCGGTCGA” yielded a binding signal of 6.09 log2 normalized intensity. With “CTATTTCTGACCTTTGCACCAGAGATAATAGCCTAGGGAGATTAGAGTATCGGTCGA” the binding signal was 5.8 log2 normalized intensity. In the case of “TTGGACTTTGTACATTCCAAATACGATAATGCCTAGGGAGATTAGAGTATCGGTCGA”, the binding signal is reported as 5.36 log2 normalized intensity. For “GGCCAGATAAAGCAGGTTGTACCTTGACCCGCCTAGGGAGATTAGAGTATCGGTCGA”, the binding signal was 8.92 log2 normalized intensity. For “ATCTCCCAGTTCTTTTGACCTTTGCCTCATGCCTAGGGAGATTAGAGTATCGGTCGA”, the binding signal was 7.95 log2 normalized intensity. “GACCTCTGCCCTTCCACCCACTTTATCTTCGCCTAGGGAGATTAGAGTATCGGTCGA” was tested, and the binding signal was 3.26 log2 normalized intensity. Sequence “CTCTTCAGAATGGCCTGCCCATCCCCCCAAGCCTAGGGAGATTAGAGTATCGGTCGA” has a binding signal of 5.18 log2 normalized intensity. “TTGATCCAGGATCCTTCTTGACCAGGCAAGGCCTAGGGAGATTAGAGTATCGGTCGA” was tested, and the binding signal was -0.434 log2 normalized intensity. Sequence “CCTGATGACAACTGAATGTGACCTTTTGGAGCCTAGGGAGATTAGAGTATCGGTCGA” has a binding signal of 5.25 log2 normalized intensity. “TACTGAAAATGACCTTTGTTCCCTGCACTTGCCTAGGGAGATTAGAGTATCGGTCGA” gave a binding signal of 7.15 log2 normalized intensity. “AATTTTCTCTGTATACTTGTCTTATCAGCAGCCTAGGGAGATTAGAGTATCGGTCGA” showed a binding signal of 0.598 log2 normalized intensity. Work on “ATCACTGAAGCGACCCCTCGAGGCAACCTTGCCTAGGGAGATTAGAGTATCGGTCGA” yielded a binding signal of 1.12 log2 normalized intensity. “TTCATCCCCACCCCCACTGCCTGACCCCAAGCCTAGGGAGATTAGAGTATCGGTCGA” was tested, and the binding signal was 7.59 log2 normalized intensity. Sequence “TCTGACCAGGCTGATTTAGCTATTTGACCTGCCTAGGGAGATTAGAGTATCGGTCGA” has a binding signal of 4.02 log2 normalized intensity. “AGGAGGAGGTTCCTGGAACTCTGACCTTTGGCCTAGGGAGATTAGAGTATCGGTCGA” was tested, and the binding signal was 5.97 log2 normalized intensity. With “CAATGCCCCAGAAAGCCAGCAGGGGCTGCTGCCTAGGGAGATTAGAGTATCGGTCGA” the binding signal was -0.844 log2 normalized intensity. For “CATCCTCATTGCCTCTGGGCTTTGATGGACGCCTAGGGAGATTAGAGTATCGGTCGA”, the binding signal was 1.64 log2 normalized intensity. “TGATGACTTTTGACCCCAGGGGAAACTCCAGCCTAGGGAGATTAGAGTATCGGTCGA” showed a binding signal of 3.99 log2 normalized intensity. “GGTCAAAGGTCAGTTTCTTTAAGACAAGTGGCCTAGGGAGATTAGAGTATCGGTCGA” gave a binding signal of 5.53 log2 normalized intensity. “AAGCAATGGCTACCAAGGAGTGGACTGTTCGCCTAGGGAGATTAGAGTATCGGTCGA” showed a binding signal of 1.7 log2 normalized intensity. Sequence “AAGTTGGAATTTGGGTGATCCTGGTAGCAGGCCTAGGGAGATTAGAGTATCGGTCGA” has a binding signal of 0.0957 log2 normalized intensity. Sequence “CAGTGGTAACCACAGTACTGTCTTTTTGCCGCCTAGGGAGATTAGAGTATCGGTCGA” has a binding signal of -0.854 log2 normalized intensity. For “AACGGTTCAAAGGACAGACTTTGGACCTGGGCCTAGGGAGATTAGAGTATCGGTCGA”, the binding signal was 7.15 log2 normalized intensity. For “GAGGCTCAGACCTGACCTTTGGATTCCCAGGCCTAGGGAGATTAGAGTATCGGTCGA”, the binding signal was 6.53 log2 normalized intensity.
